# Compound activity: PubChem, National Center for Advancing Translational Sciences (NCATS)
# Sampled rows, rich in hits. Any-hit rate of the full collection: about 11%.
# BAZ2B block: BAZ2B (human) inhibition; Q9UIF8; AlphaScreen BAZ2B-H3K14Ac peptide displacement; Potency, µM (highest dose often 114 µM), for inactives: at the highest dose activity change, negative = inhibition, actives largely listed as inhibitors; actives 4.4% (n = 360,000); AID 504333; further: on the % scale 0 is the no-effect control and ±100 the full control effect; nearly all actives have a fitted effect of over 60% in size
#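 AlphaScreen displacement of biotin-H3(5-23)K14Ac peptide (50 nM final) from BAZ2B (50 nM final) in PBS pH 7.4, 0.01% Tween-20; complex preformed 30 min RT, then compounds (top 110 uM) 30 min RT, beads 20 min dark.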
# G9a block: inhibitors of human histone lysine methyltransferase G9a. Q96KQ7. G9a H3K9 monomethylation, AlphaScreen, 2 h. Potency, µM (titrated, usually from 102 µM), without a hit: at the highest dose activity, negative = inhibition, hits mostly inhibitors. actives 8.8% (n = 350,000). AID 504332; further: on the % scale 0 is the no-effect control and ±100 the full control effect; nearly all actives have a fitted effect of over 75% in size
# Target sequence (Q96KQ7 913-1193 limits assumed): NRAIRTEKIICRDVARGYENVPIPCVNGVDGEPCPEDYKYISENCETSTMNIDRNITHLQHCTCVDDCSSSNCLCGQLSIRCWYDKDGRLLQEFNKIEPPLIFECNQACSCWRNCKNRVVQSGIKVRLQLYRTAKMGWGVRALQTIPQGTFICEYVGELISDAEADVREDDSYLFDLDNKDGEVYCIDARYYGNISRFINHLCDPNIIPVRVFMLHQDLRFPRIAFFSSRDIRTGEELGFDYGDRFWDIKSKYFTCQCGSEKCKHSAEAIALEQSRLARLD
#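 Quantitative HTS format: methyltransferase activity on a biotin-tagged H3K9 peptide is measured by AlphaScreen, using a rabbit anti-monomethyl-H3K9 antibody with streptavidin donor and anti-IgG acceptor beads. Final levels are 20 nM enzyme, 500 nM peptide, 20 uM SAM; 2 h RT.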
# VDR inhibitor: inhibitors of human vitamin D receptor; actives 0.93% (n = 400,000); P11473; Potency, µM, for inactives: max response, negative = inhibition, hits mostly inhibitors; VDR-SRC2-3 peptide fluorescence polarization, 2 h; further: on the % scale 0 is the no-effect control and ±100 the full control effect
# Target sequence (P11473 whole entry, looked up): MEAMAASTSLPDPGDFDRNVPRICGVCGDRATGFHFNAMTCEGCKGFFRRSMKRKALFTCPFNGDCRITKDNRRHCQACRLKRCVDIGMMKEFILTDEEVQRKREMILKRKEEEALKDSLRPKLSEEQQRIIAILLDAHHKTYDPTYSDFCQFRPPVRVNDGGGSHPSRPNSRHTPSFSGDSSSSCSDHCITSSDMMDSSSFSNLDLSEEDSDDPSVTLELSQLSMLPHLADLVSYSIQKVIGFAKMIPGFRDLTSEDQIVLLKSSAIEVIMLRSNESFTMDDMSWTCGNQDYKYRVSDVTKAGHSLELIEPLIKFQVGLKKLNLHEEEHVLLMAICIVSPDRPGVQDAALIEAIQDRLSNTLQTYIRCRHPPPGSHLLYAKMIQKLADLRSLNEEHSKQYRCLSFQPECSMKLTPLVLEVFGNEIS
#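 Signal is fluorescence polarization, reporting how far test compounds block the interaction of VDR with the SRC2-3 coregulator peptide after a 2 h room-temperature incubation.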
# PLK1 PBD inh: PLK1 (human) polo-box domain binding inhibition; Potency, µM, without a hit: max response, negative = inhibition, hits mostly inhibitors; AID 720504; actives 2.8% (n = 360,000); Plk1 PBD binding of FITC phosphopeptide, fluorescence polarization; further: series mostly up to about 57 µM; on the % scale 0 is the no-effect control and ±100 the full control effect; nearly all actives have a fitted effect of over 65% in size
# HP1b binding inh: blocks HP1-beta chromodomain binding to methylated histone tails; actives 0.56% (n = 390,000); P83916; AID 540317; AlphaScreen HP1-beta / biotin-H3K9me3 peptide binding; Potency, µM (titrated, usually from 114 µM), inactives show at the highest dose activity change, negative = inhibition, actives largely listed as inhibitors; further: nearly all actives have a fitted effect of over 70% in size
#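 AlphaScreen: HP1-beta (50 nM) preformed 30 min with biotin-H3(1-18)K9me3 peptide (50 nM) in PBS pH 7.4, 0.01% Tween-20. Compound added for 30 min at RT, then streptavidin donor/nickel chelate acceptor beads (10 ug/mL) for 30 min.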
# JMJD2A Tudor inh: blocks the human JMJD2A Tudor domain; O75164; AlphaScreen JMJD2A-Tudor / H3K4me3 peptide binding; Potency, µM (series often up to 114 µM), inactives show at the top dose activity change, negative = inhibition, most hits filed as inhibitors; actives 4.4% (n = 390,000); AID 504339; further: on the % scale 0 is the no-effect control and ±100 the full control effect; nearly all actives have a fitted effect of over 50% in size
# Numbers without * were called inactive; ? = inconclusive; . = no result given; ! = a repeat was not active; [ ] = dose if it differs, or a comment. The call rests on the fitted dose curve; in most records, active means well fitted curve in the direction sought with a large enough effect; inconclusive means small, poorly fitted or top-dose-only effect, or another doubt; inactive means no such curve, though single readings can be large; an effect the other way counts as inactive or inconclusive. Potency means the concentration at half of the fitted maximal effect.
SMILES,BAZ2B block,G9a block,VDR inhibitor,PLK1 PBD inh,HP1b binding inh,JMJD2A Tudor inh
O=C(O)c1cc(O)c2c(c1)[C@@H]([C@H]1c3cc(C(=O)O)cc(O)c3C(=O)c3c(O[C@@H]4O[C@H](CO)[C@@H](O)[C@H](O)[C@H]4O)cccc31)c1cccc(OC3O[C@H](CO)[C@@H](O)[C@H](O)[C@H]3O)c1C2=O (stereo not given in full),0.79µM*,1.3µM*,-29%,0.84µM*,-76%,0.32µM*
Cc1ccc(-n2c(C)cc(C3=NNC(=NC4CC4)SC3)c2C)cc1C,50µM*,45µM*,-26%,-3%,?,50µM*
Cc1cc(S(=O)(=O)Nc2ccc(C(=O)NC3CC3)cc2)ccc1F,.,.,.,-3%,.,.
CN1CCC(=O)N([C@H](CO)c2ccccc2)CC1,-27%,45µM*,-21%,-21%,52%,-20%
COc1cc(NC(=O)C(C)(C)C)c(C(=O)OCC(=O)Nc2cc(C)on2)cc1OC,.,.,.,4%,.,.
COc1ccccc1N(C)S(=O)(=O)c1ccc(C(=O)N(C)Cc2cccc(OC)c2OC)cc1,.,.,.,0%,.,.
CCc1c(C)nc2cc(-c3ccc(OC)c(OC)c3)nn2c1NCC1CC1,-37%,56µM*,8%,1%,-9%,?
COc1cc(-c2ccc3ncnc(NCc4cccs4)c3c2)cc(OC)c1OC,.,.,.,.,.,-16%
Cc1ccc(NC(=O)CN(C)C(=O)CSc2ccccc2F)cc1,.,.,-4%,21µM*,34%,-7%
CC(=O)Oc1cc2c(C(=O)NCCCN3CCOCC3)c(C)oc2c2ccccc12,-3%,-10%[2.33 µM],-5%,30µM*,2%,-19%[11.4 µM]
O=C1C=C(Nc2ccc(Cl)cc2Cl)CC(c2ccco2)C1 (stereo not given),-13%,50µM*,-15%,-7%,15%,-7%
Cc1ccc([C@@H]2CC=C(C(=O)O)[C@H](c3ccc(F)cc3)N2S(=O)(=O)c2ccc(C)cc2)cc1,5%,-20%[2.33 µM],-22%,-20%,30%,-18%
CCCc1ccc(OCC(O)CN2CCN(c3ccccn3)CC2)cc1 (stereo not given),?,50µM*,-3%,-13%,5%,?
CCCCNc1nc2c(c(=O)[nH]c(=O)n2C)n1CCCc1ccccc1,.,.,.,1%,.,.
CCC(=O)N1CCN(c2ccc(Cl)cc2NC(=O)c2ccc([N+](=O)[O-])o2)CC1,-13%,?,-6%,-19%,7%,-12%
Cc1c(OCC(=O)NCCCN2CCOCC2)ccc2c1oc(=O)c1ccccc12,-15%,4%,2%,-5%,23%,-13%
COc1ccc(Cn2c(CCC(=O)Nc3cccc(OC)c3)nc3cccnc32)cc1,-8%,-6%[59 µM],-4%,.,25%,-11%
O=C(Nc1ccc2c(c1)CCC2)Nc1ccc(F)cc1F,2%,.,8%,1%,23%,-16%
Cc1ccccc1CNC(=O)c1ccc2sc([C@H]3C[C@H](O)[C@@H](CO)O3)nc2c1,.,.,.,-5%,.,.
O=C(Nc1ccc2oc(-c3cccnc3)nc2c1)c1ccc(Br)cc1,0%,-4%[59 µM],-7%,.,53%,-19%
COc1cc(NCc2ccccc2)c2ncn(Cc3ccccc3)c2c1,.,.,13%,3%,?,25µM*
COc1ccc(C(=O)C[n+]2cc(Br)cc3ccccc32)cc1[N+](=O)[O-],-27%,35µM*,-11%,?,31%,79µM*
C#CCN1C(C)=C(C(=O)OC)C(c2cccc([N+](=O)[O-])c2)C(C(=O)OCC)=C1C (stereo not given),-29%,11µM*!,?,-2%,7%,-32%
O=C(NNc1c(F)c(F)cc(F)c1F)c1ccc(Cl)nc1,-21%,50µM*,3%,-1%,25%,-5%
C[N+](C)(C)CCNC(=O)c1ccccc1,.,.,.,6%,.,.
SMILES,BAZ2B block,G9a block,VDR inhibitor,PLK1 PBD inh,HP1b binding inh,JMJD2A Tudor inh
Cc1ccc(CN2C(=O)N/C(=C/c3ccc4c(c3)n(C)c(=O)n4C)C2=O)cc1,?,20%,.,.,.,.
C[C@H]([C@H](C)N1CC(=O)NC(=O)C1)N1CC(=O)NC(=O)C1,.,2.2µM*,45µM*,.,.,.
COc1ccc(-n2nc(N)c(C(N)=O)n2)cc1,?,45µM*,-20%,19µM*,-19%,-23%[11.4 µM]
COc1ccc2cc(C(=O)N3CCN(c4ccc(F)cc4)CC3)[nH]c2c1,-9%,50µM*,-14%,-1%,21%,3%
CN(Cc1ccccn1)C(=O)c1cc(COc2ccc(F)c(F)c2)on1,.,.,.,-11%,.,.
O=C(CS(=O)(=O)c1ccccc1)N1CCN(c2ccccc2)CC1,0%,-34%,-10%,-1%,35%,-20%
O=C1NC[C@H](CCCCN2CCN(CCC3CCCCC3)C(=O)C2=O)N(CCc2ccc(O)cc2)C1=O,.,.,.,-5%,.,.
CC12CCC(c3nnc(SCc4ccc(Cl)cc4)nc31)C2(C)C (stereo not given),25%,13%[59 µM],5%,-5%,64%,24%
Cc1ccccc1N1CCN(Cc2c[nH]c3ccccc23)CC1,?,32µM*,-4%,3%,?,5µM*
Nc1nc(SCC(=O)Nc2cccc(C(F)(F)F)c2)n[nH]1,-2%,12%[59 µM],1%,.,12%,-8%
c1ccc(-c2nn3c(Cn4nnc5ccccc54)nnc3s2)nc1,-31%,?,-15%,27µM*,-28%,?
S=C(NNc1cccc(Cl)c1)NC1CCCCC1,35µM*,28µM*,?,0%,?,8.9µM*
C=CCC[C@@H](Cc1ccc(F)cc1)C(=O)OC[C@@H]1CCCN1C(=O)[C@@H](CC=C)CC(=O)N[C@@H](CO)Cc1ccccc1,.,.,-1%,0%,27%,-19%
O=C(NC1CCCCC1)N1CCc2ccccc2C1,-11%,7%,-16%,-11%,-12%,-20%
Cn1c(N/N=C/c2cccs2)cc(=O)n(C)c1=O,-4%,50µM*,9%,-2%,35%,7%
O=C(CNCc1cccs1)Nc1ccc(OC(F)(F)F)cc1,28µM*,-12%[2.33 µM],14%,0%,28µM*,4µM*
CC(=O)Nc1ccc(NC(=O)C(C)OC(=O)CCC2CCCC2)cc1 (stereo not given),3%,35µM*,-3%,-1%,13%,-10%
